Several values for one entry are separate records, joined by “and”; a condition that tells them apart may be missing. Equal entries are not always repeated. Inconclusive results are not listed. Values without a mark were called inactive. Activity calls are given as the source filed them. Calls follow the shape of the dose curve; as a rule, active = well fitted curve in the direction sought with a large enough effect; inconclusive = small, poorly fitted or top-dose-only effect, or another doubt; inactive = no such curve, though single readings can be large; an effect the other way counts as inactive or inconclusive.
How the values were obtained:
[1] = molecular target: Cellular tumor antigen p53 (Homo sapiens) (UniProt P04637); assay: Primary qHTS for small molecule compounds that upregulate eGFP-tagged delta133p53alpha (in N-terminal) cells. (AID 2060322); settings: NCI-H358 eGFP-delta133p53alpha fluorescence, 24 h; activation: stronger effect = higher value; also: nearly all actives have a fitted effect of over 75% in size; also: potency is read from the fitted curve at half-maximal effect;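 as to activation: cells pre-induced with doxycycline then dosed without doxycycline; series mostly up to about 56 µM; 0% = DMSO vehicle and 100% = reference activator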
Summary of the method: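 NCI-H358 cells pre-induced 24 h with 10 ng/ml doxycycline for eGFP-delta133p53alpha, plated dox-free and exposed 24 h at 37C to titrated compounds. Fixed, Hoechst-stained; gated GFP peak intensity by laser scanning cytometry, normalized to DMSO (0%) and 57.5 uM 5-azacytidine (100%).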

[2] = molecular target: Aldehyde dehydrogenase, mitochondrial (Homo sapiens) (UniProt P05091); assay: qHTS for Inhibitors of the Aldehyde Dehydrogenase Family (ALDH2) Primary screen (AID 2061308);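 also: plate controls were vehicle for no effect and reference inhibitor for full effect; nearly all actives have a fitted effect of over 55% in size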
[3] = molecular target: Retinaldehyde dehydrogenase 3 (Homo sapiens) (UniProt P47895); assay: qHTS for Inhibitors of the Aldehyde Dehydrogenase Family (ALDH1A3) Primary screen (AID 2061315);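 also: plate controls were DMSO vehicle for no effect and reference inhibitor for full effect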
[4] = BET inhibitor-based combinations targeting novel dependencies in MECOM-rearranged (r) AML: HNT-34 cell line (AID 2202234); also: nearly all actives have a fitted effect of over 35% in size; also: potency is read from the fitted curve at half-maximal effect
Summary of the method: (§1)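 Cells at 500/well were exposed for 48 hr to MIPE v5.0 drugs as 11-point dose curves. Viability was read by CellTiter-Glo luminescence and normalized to DMSO and empty-well controls. Activity was expressed as AUC and per-cell-line Z-AUC.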

[5] = BET inhibitor-based combinations targeting novel dependencies in MECOM-rearranged (r) AML: UCSD-AML1 cell line (AID 2202235); also: nearly all actives have a fitted effect of over 40% in size; also: potency is read from the fitted curve at half-maximal effect
Summary of the method: as §1

[6] = BET inhibitor-based combinations targeting novel dependencies in MECOM-rearranged (r) AML: AML-191 cell line (AID 2202236; also: nearly all actives have a fitted effect of over 35% in size; also: potency is read from the fitted curve at half-maximal effect)
Summary of the method: (§2)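 AML cell lines seeded at 500 cells/well, treated with 11-point dose curves for 48 h. Viability by CellTiter-Glo luminescence, normalised to DMSO and empty wells; activity expressed as AUC and per-cell-line Z-transformed AUC.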

[7] = BET inhibitor-based combinations targeting novel dependencies in MECOM-rearranged (r) AML: AML-194 cell line (AID 2202237; also: nearly all actives have a fitted effect of over 40% in size; also: potency is read from the fitted curve at half-maximal effect)
Summary of the method: as §2

[8] = BET inhibitor-based combinations targeting novel dependencies in MECOM-rearranged (r) AML: MV-4-11 cell line (AID 2202233); also: nearly all actives have a fitted effect of over 45% in size; also: potency is read from the fitted curve at half-maximal effect
Summary of the method: as §1

[9] = molecular target: Retinaldehyde dehydrogenase 3 (Homo sapiens) (UniProt P47895); assay: qHTS for Inhibitors of the Aldehyde Dehydrogenase Family (ALDH1A3) Confirmatory screens (AID 2061311); also: potency is read from the fitted curve at half-maximal effect; nearly all actives have a fitted effect of over 60% in size

Cellular tumor antigen p53 (Homo sapiens), sequence (P04637 whole entry, looked up): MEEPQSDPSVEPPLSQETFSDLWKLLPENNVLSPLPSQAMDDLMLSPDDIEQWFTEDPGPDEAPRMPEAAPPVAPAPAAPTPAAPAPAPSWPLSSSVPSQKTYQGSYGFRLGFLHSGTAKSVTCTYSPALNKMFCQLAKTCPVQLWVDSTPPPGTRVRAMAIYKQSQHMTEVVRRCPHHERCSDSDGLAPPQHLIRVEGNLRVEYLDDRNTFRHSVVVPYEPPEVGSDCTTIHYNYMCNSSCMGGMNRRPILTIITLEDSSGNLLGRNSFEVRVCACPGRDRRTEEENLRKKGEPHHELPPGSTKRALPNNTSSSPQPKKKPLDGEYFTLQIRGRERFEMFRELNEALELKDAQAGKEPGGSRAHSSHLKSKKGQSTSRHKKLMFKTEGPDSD

Compound: CC(C)[C@H](CO)Nc1nc(Nc2ccc(C(=O)O)c(Cl)c2)c2ncn(C(C)C)c2n1
- activation [1]: 6.33%
- Potency [2]: inactive
- Potency [3]: inactive
- Potency [4]: inactive
- Potency [5]: inactive
- Potency [6]: inactive
- Potency [7]: inactive

Compound: CCOc1cc(C(=O)Nc2ccc(Cl)c(-c3nc4ccccc4[nH]3)c2)cc(OCC)c1OCC
- activation [1]: 1.25% and 5.73%
- Potency [2]: inactive
- Potency [3]: inactive
- Potency [8]: 16.6 µM (active)
- Potency [4]: 14.8 µM (active)
- Potency [7]: inactive

Compound: COC(=O)/C=C/C(=O)N(O)CCCCNCc1ccc(COC(=O)Nc2cccc3ccccc23)cc1
- Potency [1]: 26.9 µM (active)
- Potency [2]: inactive
- Potency [3]: inactive
- Potency [4]: 5.9 µM (active)
- Potency [6]: 8.33 µM (active)
- Potency [7]: 8.33 µM (active)

Compound: Cc1cc(SCc2sc(-c3ccc(C(F)(F)F)cc3)nc2C)ccc1OCC(=O)O
- activation [1]: -4.33%
- Potency [2]: inactive
- Potency [3]: inactive
- Potency [8]: inactive
- Potency [4]: inactive
- Potency [5]: inactive
- Potency [6]: inactive
- Potency [7]: inactive

Compound: NC1CCC(N[C@@H]2C[C@H]2c2ccccc2)CC1 (stereo partly specified)
- activation [1]: 3.67% and 27.6%
- Potency [2]: inactive
- Potency [3]: inactive
- Potency [5]: 0.0019 µM (active)
- Potency [6]: inactive
- Potency [7]: inactive

Compound: CCN1CCN(c2ccc(Nc3cc(N(C)C(=O)Nc4c(Cl)c(OC)cc(OC)c4Cl)ncn3)cc2)CC1
- activation [1]: 34.2% and 7.14%
- Potency [2]: inactive
- Potency [3]: inactive
- Potency [4]: 13.2 µM (active)

Compound: CS(=O)(=O)N1CCN(Cc2cc3nc(-c4cccc5[nH]ncc45)nc(N4CCOCC4)c3s2)CC1
- activation [1]: -25.9%
- Potency [2]: inactive
- Potency [3]: inactive
- Potency [8]: 2.09 µM (active)
- Potency [5]: 0.468 µM (active)

Compound: Nc1ccn([C@@H]2C(F)=C(CO)[C@@H](O)[C@H]2O)c(=O)n1
- activation [1]: 0.893% and -30.2%
- Potency [2]: inactive
- Potency [3]: inactive
- Potency [8]: 0.235 µM (active)
- Potency [5]: 0.662 µM (active)

Compound: N#Cc1c(C2CCNCC2)cc(-c2c(O)cccc2OCC2CC2)nc1N
- activation [1]: -1.56%
- Potency [2]: inactive
- Potency [3]: inactive
- Potency [4]: 23.5 µM (active)
- Potency [5]: 16.6 µM (active)
- Potency [6]: 26.3 µM (active)
- Potency [7]: 16.6 µM (active)

Compound: CC(C)(O)CNc1nc(Nc2ccnc(C(F)(F)F)c2)nc(-c2cccc(C(F)(F)F)n2)n1
- activation [1]: -5% and -21.6%
- Potency [2]: inactive
- Potency [3]: inactive
- Potency [8]: 20.9 µM (active)
- Potency [5]: inactive

Compound: C[C@@H](N)c1ccc(C(=O)Nc2ccnc3[nH]ccc23)cc1
- activation [1]: 21.5%
- Potency [2]: inactive
- Potency [3]: inactive
- Potency [8]: 3.72 µM (active)
- Potency [5]: 18.6 µM (active)
- Potency [6]: 16.6 µM (active)
- Potency [7]: 14.8 µM (active)

Compound: CC(C)(CNC(=O)c1cccc(-c2noc(C(F)(F)F)n2)c1)c1coc(-c2ccccc2)n1
- activation [1]: -0.477%
- Potency [2]: inactive
- Potency [3]: inactive
- Potency [8]: 23.5 µM (active)
- Potency [5]: inactive
- Potency [6]: 11.8 µM (active)

Compound: CS(=O)(=O)c1ccc(-c2cnc(N)c(C(=O)Nc3ccccc3)n2)cc1
- activation [1]: -13%
- Potency [2]: inactive
- Potency [3]: inactive
- Potency [8]: 7.42 µM (active)
- Potency [6]: 4.68 µM (active)
- Potency [7]: 5.9 µM (active)

Compound: Cc1ccc2c(c1)C(=O)[C@]1(O)CCN(c3ccccc3)C1=N2
- activation [1]: -1.14% and -10.7%
- Potency [2]: inactive
- Potency [3]: inactive
- Potency [8]: 23.5 µM (active)
- Potency [5]: inactive
- Potency [6]: 23.5 µM (active)
- Potency [7]: 16.6 µM (active)

Compound: CCC(=O)N1CCN(c2ccc(-n3c(=O)ccc4cnc5ccc(-c6cnc7ccccc7c6)cc5c43)cc2C(F)(F)F)CC1
- activation [1]: 41.3%
- activity change, negative = inhibition [2]: -6.8% [at 11.2 µM]
- activity change, negative = inhibition [3]: 3.25% [at 11.2 µM]
- Potency [5]: 0.0091 µM (active)

Compound: CC(Nc1ncnc2nc[nH]c12)c1cc2cccc(Cl)c2c(=O)n1-c1ccccc1 (stereo unspecified)
- activation [1]: 27.7%
- Potency [2]: inactive
- Potency [3]: inactive
- Potency [8]: 5.9 µM (active)
- Potency [5]: 3.72 µM (active)

Compound: Cc1ccc(NC(=O)c2ccc(CN3CCNCC3)cc2)cc1Nc1nccc(-c2cccnc2)n1
- activation [1]: -16.1%
- Potency [2]: inactive
- Potency [3]: inactive
- Potency [8]: 18.6 µM (active)
- Potency [4]: 2.63 µM (active)
- Potency [7]: 23.5 µM (active)

Compound: NC(=O)c1ccc2nc(-c3ccc(Oc4ccc(Cl)cc4)cc3)[nH]c2c1
- activation [1]: -21.2% and -4.33%
- Potency [2]: inactive
- Potency [3]: inactive
- Potency [4]: 16.6 µM (active)
- Potency [6]: inactive
- Potency [7]: inactive

Compound: COc1ccc2cc(-c3nc(-c4ccc(S(C)=O)cc4)[nH]c3-c3ccncc3)ccc2c1 (stereo unspecified)
- activation [1]: -7.86% and 8.04%
- Potency [2]: inactive
- Potency [3]: inactive
- Potency [5]: inactive

Compound: COc1cc2c(N3CCN(C(=O)Nc4ccc(OC(C)C)cc4)CC3)ncnc2cc1OCCCN1CCCCC1
- activation [1]: 54% and 21.4%
- Potency [2]: inactive
- Potency [3]: inactive
- Potency [8]: 0.59 µM (active)
- Potency [5]: 16.6 µM (active)
- Potency [7]: 23.5 µM (active)

Compound: CN1CCc2c(n(Cc3ccc(C(=O)NO)cc3)c3ccccc23)C1
- activation [1]: 23.6%
- Potency [2]: inactive
- Potency [8]: 20.9 µM (active)
- Potency [5]: inactive

Compound: COc1ccccc1C(=O)Nc1cc2c(cc1N1CCCC1)n(C)c(=O)n2C
- activation [1]: -44.7%
- Potency [2]: inactive
- Potency [8]: 16.6 µM (active)
- Potency [4]: 26.3 µM (active)

Compound: O=C1OCc2cc3cccc(O[C@@H]4O[C@H](CO)[C@@H](O)[C@H](O)[C@H]4O)c3c(O)c21
- activation [1]: -11.5%
- Potency [9]: 13.9 µM (active)
